Data reported in PubChem BioAssay AID1159580 (chemical genetic matrix, 2015).
Values joined by “and” are separate entries in the source; they are usually repeats but may differ in a detail not shown here. Equal entries are not always repeated. Out of some 5,500 compounds screened, about 2,000 (36%) were called active. Another 18% or so got no clear call; they are omitted. Cut-off read from the data, not from the text of the source: active = normalized growth mostly below about 0.91 (no sharp cut-off); inconclusive = no clear call, values can overlap the other calls; inactive = mostly above about 0.92. This is one part of the list.

Assay: chemical genetic growth profiling, strain panel (AID 1159580);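 note: tested at 20 µM; growth read once vehicle control cultures reached saturation at 30 °C; 1 = growth at the plate median or of vehicle wells; lower values mean less growth of the strain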
Details: S. cerevisiae deletion strains, growth OD

Measured: normalized growth

COc1c(O)cc2c(c1O)[C@H]1O[C@H](CO)[C@@H](O)[C@H](O)[C@@H]1OC2=O
inactive: locus YAL021C, strain ccr4, hits give low values 1.03 | locus YAL026C, strain drs2, hits give low values 1.02 | locus YAL030W, strain snc1, hits give low values 1.02 | locus YBL061C, strain skt5, hits give low values 1.03 | locus YBR009C, strain hhf1, hits give low values 1.02 | locus YBR021W, strain FUR4, hits give low values 0.961 | locus YBR023C, strain chs3, hits give low values 1.03 | locus YBR171W, strain sec66, hits give low values 1.02 | locus YBR229C, strain ROT2, hits give low values 0.993 | locus YBR231C, strain swc5, hits give low values 1.02 | locus YBR279W, strain paf1, hits give low values 1.02 | locus YCL011C, strain gbp2, hits give low values 1.02 | locus YCL016C, strain dcc1, hits give low values 1.04 | locus YCL029C, strain bik1, hits give low values 0.998 | locus YCL061C, strain MRC1, hits give low values 1.02 | locus YCL069W, strain vba3, hits give low values 1.02 | locus YCR088W, strain abp1, hits give low values 1.02 | locus YDL005C, strain med2, hits give low values 1.03 | locus YDL035C, strain GPR1, hits give low values 1.02 | locus YDL040C, strain nat1, hits give low values 1.02 | locus YDL074C, strain BRE1, hits give low values 0.992 | locus YDL101C, strain DUN1, hits give low values 0.985 | locus YDL185W, strain tfp1, hits give low values 1.02 | locus YDL192W, strain arf1, hits give low values 0.983 | locus YDR001C, strain nth1, hits give low values 1.02 | locus YDR069C, strain doa4, hits give low values 1.03 | locus YDR101C, strain arx1, hits give low values 1.01 | locus YDR137W, strain rgp1, hits give low values 1.05 | locus YDR150W, strain NUM1, hits give low values 0.98 | locus YDR159W, strain sac3, hits give low values 1 | locus YDR162C, strain NBP2, hits give low values 0.988 | locus YDR195W, strain ref2 1 | locus YDR297W, strain sur2, hits give low values 1.02 | locus YDR318W, strain mcm21, hits give low values 1.01 | locus YDR334W, strain swr1, hits give low values 1.02 | locus YDR335W, strain msn5, hits give low values 1.02 | locus YDR388W, hits give low values 0.996 | locus YDR392W, strain spt3, hits give low values 0.966 | locus YDR502C, strain sam2, hits give low values 1 | locus YEL003W, strain gim4, hits give low values 1.02 | locus YEL037C, strain rad23, hits give low values 1.02 | locus YEL061C, strain CIN8 (second series), hits give low values 1.02 | locus YEL061C, strain CIN8, hits give low values 0.962 | locus YER015W, strain faa2, hits give low values 1.01 | locus YER016W, strain bim1, hits give low values 1.02 | locus YER110C, hits give low values 1.01 | locus YER111C, strain swi4, hits give low values 1.01 | locus YER155C, strain BEM2 (second series), hits give low values 1 | locus YER155C, strain BEM2, hits give low values 0.996 | locus YER167W, strain BCK2, hits give low values 0.973 | locus YFR010W, strain ubp6, hits give low values 1.02 | locus YGL078C, strain dbp3, hits give low values 1.03 | locus YGL086W, strain mad1, hits give low values 0.991 | locus YGL167C, strain pmr1, hits give low values 1.02 | locus YGL173C, strain kem1, hits give low values 1.01 | locus YGL227W, strain vid30, hits give low values 1.02 | locus YGL240W, strain doc1, hits give low values 1.01 | locus YGL248W, strain PDE1, hits give low values 1 | locus YGL253W, strain hxk2, hits give low values 1.02 | locus YGR135W, strain pre9, hits give low values 0.995 | locus YGR252W, strain gcn5, hits give low values 0.991 | locus YHR013C, strain ard1, hits give low values 1.02 | locus YHR027C, strain rpn1, hits give low values 1.01 | locus YHR030C, strain SLT2, hits give low values 1.01 and 0.959 | locus YHR079C, strain IRE1 (second series), hits give low values 1.01 | locus YHR079C, strain IRE1, hits give low values 0.987 | locus YHR094C, strain hxt1, hits give low values 0.996 | locus YHR129C, strain ARP1, hits give low values 0.988 | locus YHR142W, strain chs7, hits give low values 1.05 | locus YHR200W, strain rpn10, hits give low values 1 | locus YIL066C, strain RNR3, hits give low values 0.986 | locus YIL073C, strain SPO22, hits give low values 1.05 | locus YIL125W, strain kgd1, hits give low values 1.01 | locus YIR030C, strain dcg1, hits give low values 1 | locus YJL092W, strain hpr5, hits give low values 1.02 | locus YJL095W, strain BCK1 (second series), hits give low values 1.03 | locus YJL095W, strain BCK1, hits give low values 0.811 and 0.98 | locus YJL115W, strain asf1, hits give low values 1.01 | locus YJL129C, strain trk1, hits give low values 1.04 | locus YJL134W, strain LCB3, hits give low values 0.998 | locus YJL154C, strain vps35, hits give low values 1.01 | locus YJL164C, strain tpk1, hits give low values 1.02 | locus YJL166W, strain qcr8, hits give low values 1.03 | locus YJL168C, strain set2, hits give low values 1 | locus YJL187C, strain SWE1 (second series), hits give low values 0.969 | locus YJL187C, strain SWE1, hits give low values 1.03 | locus YJR043C, strain POL32, hits give low values 0.997 | locus YJR066W, strain TOR1, hits give low values 0.934 | locus YJR075W, strain HOC1, hits give low values 1
